Pol iota inh: qHTS for Inhibitors of Polymerase Iota; DNA polymerase iota (Homo sapiens), Q9UNA4; Pol iota fluorescent replication assay, 10 min; Potency, µM (highest dose often 115 µM), inactives show at the top dose activity, negative = inhibition, actives largely listed as inhibitors; hit rate 1% among 390,000; AID 588590, 2011
Target sequence (Q9UNA4 whole entry, looked up): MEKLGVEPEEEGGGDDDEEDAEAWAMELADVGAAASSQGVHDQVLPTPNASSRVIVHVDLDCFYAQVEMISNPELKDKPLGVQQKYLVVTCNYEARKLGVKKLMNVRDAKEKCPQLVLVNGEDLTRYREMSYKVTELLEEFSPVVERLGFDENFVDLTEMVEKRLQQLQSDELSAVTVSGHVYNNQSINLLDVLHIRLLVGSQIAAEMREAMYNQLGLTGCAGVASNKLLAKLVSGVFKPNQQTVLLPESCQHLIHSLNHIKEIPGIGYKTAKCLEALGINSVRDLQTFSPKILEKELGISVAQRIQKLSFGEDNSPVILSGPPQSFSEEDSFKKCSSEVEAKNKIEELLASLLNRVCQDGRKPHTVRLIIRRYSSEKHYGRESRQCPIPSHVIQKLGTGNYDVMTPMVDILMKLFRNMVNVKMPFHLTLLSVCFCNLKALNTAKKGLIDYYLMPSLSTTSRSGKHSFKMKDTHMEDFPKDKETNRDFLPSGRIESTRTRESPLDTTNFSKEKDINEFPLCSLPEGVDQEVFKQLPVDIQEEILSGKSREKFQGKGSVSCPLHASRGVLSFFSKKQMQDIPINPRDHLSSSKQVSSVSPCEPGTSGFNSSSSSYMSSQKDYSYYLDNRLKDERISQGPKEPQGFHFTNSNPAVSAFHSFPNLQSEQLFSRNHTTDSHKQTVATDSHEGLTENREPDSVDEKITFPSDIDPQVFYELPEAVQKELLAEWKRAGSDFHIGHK
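Pol iota at 10 nM preincubated 15 min with compounds at room temperature; reaction started with fluorescent substrate, 50 nM final. Fluorescence read kinetically at 0 and 10 min; buffer-only wells as negative control.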
POLK inh: qHTS for Inhibitors of Polymerase Kappa. purified Pol kappa, fluorescent DNA synthesis assay, 10 min. hit rate 0.53% among 400,000. Potency, µM (top dose mostly 107 µM), without a hit: at the highest dose activity, negative = inhibition, usual class: inhibitors. DNA polymerase kappa (Homo sapiens), Q9UBT6; also: % is scaled to controls: 0 for no effect and ±100 for the full control effect
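10 nM Pol kappa preincubated 15 min at room temperature with compounds, then reaction started with substrate at 50 nM final. Fluorescence read kinetically at 0 and 10 min; buffer-only wells served as negative control.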
TDP1 inh: qHTS Assay for Inhibitors of Tyrosyl-DNA Phosphodiesterase (TDP1) | Tyrosyl-DNA phosphodiesterase 1 (Homo sapiens), Q9NUW8 | hit rate 0.28% among 350,000 | Potency, µM (titrated, usually from 130 µM), inactives show at the top dose activity change, negative = inhibition, usual class: inhibitors | recombinant TDP1, AlphaScreen DNA substrate cleavage; also: % is scaled to controls: 0 for no effect and ±100 for the full control effect; nearly all actives have a fitted effect of over 40% in size
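Recombinant E. coli-expressed Tdp1 (1 nM) preincubated with compound 15 min at RT, then 5'-biotin/3'-phosphotyrosine-FITC DNA substrate (15 nM) added for 5 min. AlphaScreen beads (10 ug/ml) added, 10 min RT; tyrosine-FITC cleavage read as signal loss.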
Pol eta inh: qHTS for Inhibitors of Polymerase Eta; DNA polymerase eta (Homo sapiens), Q9Y253; recombinant Pol eta, fluorescent DNA replication assay; Potency, µM (highest dose often 114 µM), for the others: at the top dose activity change, negative = inhibition, actives largely listed as inhibitors; hit rate 1.2% among 390,000; AID 588591, 2011; also: % is scaled to controls: 0 for no effect and ±100 for the full control effect
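Pol eta (10 nM) was preincubated with compounds for 15 min at room temperature, after which fluorescent replication substrate (50 nM final) was added to start the reaction. Fluorescence was read kinetically at 0 and 10 min.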
Pol beta inh: qHTS Assay for Inhibitors of DNA Polymerase Beta. P06746. Pol beta primer extension/strand displacement, fluorescence kinetic. Potency, µM (top dose mostly 114 µM), for inactives: at the highest dose activity change, negative = inhibition, most hits filed as inhibitors. hit rate 1.3% among 340,000. AID 485314, 2010; also: % is scaled to controls: 0 for no effect and ±100 for the full control effect
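Homogeneous kinetic assay of primer extension and strand displacement by 10 nM Pol beta, preincubated 15 min at room temperature with compound before 50 nM substrate (final) was added. Read at 0 and 10 min; four-parameter Hill fit.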
The depositor's hits bear a star; u = inconclusive; x = not tested or not shown; ! = a repeat was not active; [ ] = dose if it differs, or a comment. Sampled rows, rich in hits. Any-hit rate of the full collection: about 2.4%. Calls follow the shape of the dose curve; as a rule, active = well fitted curve in the direction sought with a large enough effect; inconclusive = small, poorly fitted or top-dose-only effect, or another doubt; inactive = no such curve, though single readings can be large; an effect the other way counts as inactive or inconclusive. Potency is read from the fitted curve at half-maximal effect.

SMILES	Pol iota inh	POLK inh	TDP1 inh	Pol eta inh	Pol beta inh
CC(C)CC(=O)N1C/C=C\C[C@@H](c2ccc(Cl)cc2)N(Cc2ccc(Cl)cc2)C(=O)[C@@H]1Cc1ccccc1	17%	8%	x	x	x
CCOC(=O)c1sc(NC(=O)c2c(-c3ccccc3)c(-c3ccccc3)nn(C)c2=O)nc1C	21%	-2%	7%	-22%	2%
Cc1ccc(/C(N)=N/OC(=O)CCCc2ccccc2)cc1	71%	-9%	50µM*	-19%	-5%
Cc1ccc(CCNC(=O)CCn2nc(-c3ccc(Cl)cc3)ccc2=O)cc1	20%	-4%[60.1 µM]	5%	1%	15%
COc1cccc(C2c3c(ncn(-c4ccccc4C)c3=N)Oc3ccc4ccccc4c32)c1 (stereo not drawn)	x	x	4%	x	x
COc1cc2ncc3c(-c4ccccc4)nn(-c4ccc(C)cc4)c3c2cc1OC	16%	-6%[60.1 µM]	6%	-21%	-2%
CCOC(=O)c1cc(-c2ccccc2C)nn1Cc1cc(CC)no1	21%	6%	56µM*	-19%	x
Cc1c(C(=O)O)cccc1-c1ccc(/C=C2/NC(=O)N(c3ccccc3)C2=O)o1	u	u	x	22µM*	18µM*
CC(C)(C)n1ncc2c(=O)n(Cc3ccc(Cl)c(OC(F)(F)F)c3)cnc21	1%	-12%	x	x	x
c1ccc(-c2nnc(-c3ccco3)o2)cc1	2%	-4%	2%	-15%	-1%
C[C@@H]1NC(=O)c2cc([N+](=O)[O-])cc(I)c2NCCCC[C@@H](C(N)=O)NC(=O)[C@H](CCC(=O)O)NC1=O	40µM*	u	-1%	22µM*	0%
Nc1ccccc1Oc1ccccc1	x	3%[60.1 µM]	2%	x	x
Cc1ccc(NC(=O)c2cc(=O)n(Cc3ccccc3)c(=O)[nH]2)cc1C	u	1%	2%	-29%	40µM*
O=C(O)CC/C(=C\c1cccc(NC(=O)c2ccccc2Cl)c1)c1nc2ccccc2s1	-11%	-11%	x	-9%	18µM*
O=C(COC(=O)c1ccc([N+](=O)[O-])s1)NC(=O)NCc1ccccc1	u	-19%	9%	-7%	7.9µM*
O=C1Nc2ccc3sc4ccccc4c3c2C1=O	22µM*	-30%	u	u	5.6µM*
Cn1nnnc1SCC1=C(C(=O)O)N2C(=O)C(NC(=O)C(OC=O)c3ccccc3)C2SC1 (stereo not drawn)	x	22µM*	x	x	x
C=CCc1cccc(C=NNC(=O)CN2CCN(Cc3ccccc3)CC2)c1O	x	-2%[60.1 µM]	x	x	x
O=C(Oc1ccc(F)c(F)c1)c1ccc2c(=O)n3c(nc2c1)CCC3	44%	-6%	7%	-19%	x
Cc1c([N+](=O)[O-])cc(N2C(=O)C=CC2=O)cc1[N+](=O)[O-]	10µM*	u	x	-14%	x
O=C(/C=C/c1ccc(Cl)cc1)NC(=S)Nc1ccccc1C(=O)O	u	-12%	4%	56µM*	u
CC[C@]12c3[nH]c4cc(-c5ccco5)ccc4c3CCN1C(=O)[C@@H](CC(=O)NCCC1=CCCCC1)C[C@@H]2C(=O)N1CCN(C(=O)c2ccco2)CC1	7.9µM*	28µM*	0%[56.1 µM]	-10%	x
COc1c(O)cc(O)cc1O	x	25µM*	20µM*	x	x
CC(C)(C)CC(C)(C)N=C1Nc2ccc(Cl)cc2N[C@]12C[C@H]1CCCC(=O)N3CC[C@@H](C2)[C@@H]13	14%	-17%	x	x	x
Cc1cccc(C)c1NC(=O)Cn1c(=O)n(Cc2ccc3c(c2)OCO3)c(=O)c2oc3ccccc3c21	5%	0%	3%	11%	2%
SMILES	Pol iota inh	POLK inh	TDP1 inh	Pol eta inh	Pol beta inh
CCCOc1ccccc1/C=C1\SC(N)=NC1=O	23%	-6%	6%	-5%	21%
O=C(NCc1ccc(Cl)cc1)C(=O)NCC(c1ccco1)S(=O)(=O)c1cccs1 (stereo not drawn)	10%	-8%[60.1 µM]	-3%	-4%	-4%
Cc1cccc(NC(=O)CSc2nc(-c3ccco3)nc3cc(=O)[nH]n23)c1	u	-6%	45µM*	u	u
O=C(c1cccs1)N1CCN(Cc2cccnc2)CC1	0%	-12%	-6%	22µM*	26%
Cc1cccc(CNC(=O)CN2C(=O)CCn3nc(-c4cn(C)c5ccccc45)cc32)c1	u	-10%[60.1 µM]	8%	-5%	18µM*
COC(=O)c1ccc(N/N=C/c2cc([N+](=O)[O-])cc(OC)c2O)cc1	7%	-1%	6%	-11%	u
Cc1cccc(CN2CC34CCC(CC3S2(=O)=O)O4)c1 (stereo not drawn)	u	u	9%	x	x
Cc1cc(-n2nnc3ccccc32)nc2ccccc12	89µM*	-24%	-2%	-5%	6%
O=[N+]([O-])c1ccc(O)c(C=Nc2ccc3c(c2)OCO3)c1	-9%	-11%	0%	-16%	53%
Cc1ccc(-c2csc3ncnc(Nc4ccc(C(=O)O)cc4)c23)cc1	-4%	-10%	x	79µM*!	u
O=C(c1ccc(Br)cc1)C(CN1CCOCC1)c1ccccc1 (stereo not drawn)	20µM*	-7%	x	-7%	1%
CCOC(=O)c1c(NC(=O)c2nc(S(C)(=O)=O)ncc2Cl)sc(C(C)=O)c1C	2%	4%	6%	79µM*	-2%
Nc1nc(=S)c2n[nH]nc2[nH]1	-1%	0%	1%	x	x
CCn1c(SCC(=O)NCc2ccco2)nnc1-c1cccs1	-7%	-12%	50µM*	0%	32µM*
O=C(O)c1ccccc1C(=O)c1ccc(Sc2ccc(Cl)cc2)c([N+](=O)[O-])c1	15%	0%	9%	-14%	79µM*
CN(Cc1ccccc1)c1ccc(-c2nc(-c3ccncc3)no2)cc1[N+](=O)[O-]	14%	-12%	0%	-1%	u
COc1cccc(NS(=O)(=O)c2ccc3[nH]cc(C(=O)NC4CC4)c(=O)c3c2)c1	8%	-10%	2%	-2%	-19%
C[C@@H]1[C@H](c2ccccc2)OCCS(=O)(=O)N1Cc1ccccc1F	18%	2%	x	x	x
O=C(COC(=O)/C=C/c1ccc(Br)o1)Nc1ccccc1F	x	x	16µM*	x	25µM*

Screening data (PubChem)
